Screening results deposited in PubChem by National Center for Advancing Translational Sciences (NCATS).
Rab9 prom act – qHTS Assay for Rab9 Promoter Activators. Huh7 Rab9 promoter-luciferase reporter, luminescence, 24 h. Potency, µM (titrated, usually from 9.22 µM), for the others: top-dose activation, negative = inhibition, hits mostly activators. 2.8% of 320,000 active. AID 485297, 2010; note: % of control where 0% means no effect; nearly all actives have a fitted effect of over 60% in size
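Luminescence from Amplite-detected luciferase (10 minutes, ambient) reports Rab9 promoter activation. Before that, stable Rab9-luciferase Huh7 cells (1500/well, reduced-serum OP-MEM I plus 10% FBS) were exposed to compound for 24 hours at 37C.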
NPC1 prom act – qHTS Assay for NPC1 Promoter Activators; 2.4% of 320,000 active; Potency, µM (titrated, usually from 9.22 µM), for inactives: at the highest dose activation, usual class: activators; Huh7 NPC1 promoter luciferase reporter, 24 h; note: % of control where 0% means no effect; nearly all actives have a fitted effect of over 60% in size
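Luminescence from an NPC1 promoter-driven luciferase reporter in stably transfected Huh7 cells was measured after 24 h compound treatment at 37 °C, followed by 10 min ambient incubation with luciferase detection reagent.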
SMN2 splice up – qHTS Assay for Enhancers of SMN2 Splice Variant Expression; 2.8% of 210,000 active; Potency, µM (series often up to 46.1 µM), inactives show at the highest dose activity change, positive = activation, actives largely listed as activators; HEK293 SMN2-luciferase splicing reporter, luminescence, 30-36 h; note: % of control where 0% means no effect; nearly all actives have a fitted effect of over 55% in size
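HEK293 cells carry an SMN2 minigene-luciferase reporter in which exon 7 inclusion puts luciferase in frame. Cells were seeded at 2000 cells/well, attached for 10-12 hours, then exposed to compounds for 30-36 hours at 37C before ONE-Glo luminescence.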
ELG1 genotoxic – qHTS screen for small molecules that induce genotoxicity in human embryonic kidney (HEK293T) cells expressing luciferase-tagged ELG1. 1.3% of 330,000 active. Potency, µM (titrated, usually from 46 µM), inactives show at the highest dose activity change, positive = activation, usual class: activators. HEK293T ELG1-luciferase reporter, luminescence, 16 h; note: % of control where 0% means no effect; nearly all actives have a fitted effect of over 60% in size
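Genotoxicity was scored as increased ELG1-luciferase reporter signal, measured by ONE-Glo luminescence (30 min, room temperature). Compound or vehicle exposure of the HEK293T reporter cells lasted 16 hr at 37°C.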
ELG1 DNA repair – qHTS screen for small molecules that inhibit ELG1-dependent DNA repair in human embryonic kidney (HEK293T) cells expressing luciferase-tagged ELG1 | 2.3% of 330,000 active | Potency, µM (top dose mostly 46.1 µM), for the others: top-dose activity change, negative = inhibition, usual class: inhibitors | AID 504467, 2011 | HEK293T ELG1-luciferase reporter, luminescence, 16 h; DNA damage induced by 5-fluorouridine; note: % is set by controls: 0 for no effect and ±100 for the full control effect; nearly all actives have a fitted effect of over 55% in size
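Cells (2,000 per well) received 5-fluorouridine plus test compound or DMSO and were incubated 16 hr at 37 °C, 5% CO2. Luciferase activity was read by luminescence 30 min after ONE-Glo addition; signal suppression marked inhibition of damage-induced ELG1 function.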
FLuc counter – qHTS profiling assay for firefly luciferase inhibitor/activator using purifed enzyme and Km concentrations of substrates (counterscreen for miR-21 project). purified FLuc, Km substrates, luminescence inhibition. Potency, µM (series often up to 57.5 µM), for inactives: at the top dose activity change, negative = inhibition, actives largely listed as inhibitors. 6.9% of 360,000 active;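 note: plate controls were vehicle for no effect and reference inhibitor for full effect; nearly all actives have a fitted effect of over 55% in size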
Target sequence (P08659 whole entry, looked up): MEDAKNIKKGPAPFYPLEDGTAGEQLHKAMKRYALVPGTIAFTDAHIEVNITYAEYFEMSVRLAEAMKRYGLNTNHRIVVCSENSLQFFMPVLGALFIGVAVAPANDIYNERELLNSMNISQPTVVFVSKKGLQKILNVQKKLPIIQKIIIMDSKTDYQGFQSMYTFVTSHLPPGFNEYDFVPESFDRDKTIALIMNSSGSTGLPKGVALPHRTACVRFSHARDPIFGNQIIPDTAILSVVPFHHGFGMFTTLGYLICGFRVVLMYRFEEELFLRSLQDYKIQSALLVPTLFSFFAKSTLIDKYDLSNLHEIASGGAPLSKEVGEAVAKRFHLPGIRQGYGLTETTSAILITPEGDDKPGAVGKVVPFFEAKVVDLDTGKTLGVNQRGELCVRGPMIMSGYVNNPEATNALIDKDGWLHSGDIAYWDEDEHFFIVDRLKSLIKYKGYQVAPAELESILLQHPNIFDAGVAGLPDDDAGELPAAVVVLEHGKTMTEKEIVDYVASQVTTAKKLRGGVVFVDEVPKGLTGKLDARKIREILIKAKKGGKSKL
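Purified P. pyralis luciferase (10nM final) with 10uM D-luciferin and 10uM ATP (Km levels) in 50mM Tris acetate pH 7.5, 10mM Mg acetate, 0.01% Tween-20, 0.05% BSA; qHTS 6-point titration, ~60 µM downward; luminescence read.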
The depositor's hits bear a star; ? = inconclusive; . = no result shown; [ ] = dose if it differs, or a comment. A selection: hits, their analogues and other compounds. The true share with any hit is near 9.2%. Calls come from the whole dose curve; as a rule, active = well fitted curve in the direction sought with a large enough effect; inconclusive = small, poorly fitted or top-dose-only effect, or another doubt; inactive = no such curve, though single readings can be large; an effect the other way counts as inactive or inconclusive. Potency is the fitted concentration of half-maximal effect.

SMILES | Rab9 prom act | NPC1 prom act | SMN2 splice up | ELG1 genotoxic | ELG1 DNA repair | FLuc counter
CC(C)c1ccc(NC(=O)c2cc(S(=O)(=O)NCc3ccccc3Cl)ccc2F)cc1 | . | . | . | . | . | -4.1%
COc1ccc(NC(=O)c2ccc(S(=O)(=O)N3CC(C)OC(C)C3)cc2)cc1 (stereo not given) | . | . | . | -7.0% | ? | .
NC[C@H]1O[C@@H](n2cnc3c(N)ncnc32)[C@H](O)[C@@H]1O | 0.5%[46.1 µM] | 5.0%[46.1 µM] | . | . | . | .
COc1ccccc1CNC(=O)C(=O)NCC(c1cccs1)S(=O)(=O)c1ccccc1 (stereo not given) | . | . | . | . | . | -8.9%
Cc1ccc(-c2cc(C(=O)Nc3c(C)n(C)n(-c4ccccc4)c3=O)c3ccccc3n2)cc1 | . | . | . | -5.6% | 13µM* | .
COc1ccc(-n2nc3cc(N)c(Br)cc3n2)cc1 | ? | ? | . | 18.3µM* | ? | 4.78µM*
Cn1cccc1-c1nc2ccc(NC(=O)c3cccs3)cc2[nH]1 | 2.5% | 0.2% | 40.7% | ? | ? | ?
CC(=O)Oc1cccc(C(=O)Nc2ccc3c(c2)C(=O)N(CC2CCCO2)C3=O)c1 (stereo not given) | 3.5% | 22.0% | . | 3.4% | 22.6% | ?
CN(C)c1ccc(NC(=O)C(=O)NCCOc2ccccc2)cc1 | 15.3% | 1.1% | 8.5% | -2.5% | 22.3% | -2.3%
COc1cc(OC)cc(C(=O)Nc2cc3c(cc2N2CCCC2)n(C)c(=O)c(=O)n3C)c1 | . | . | . | . | . | 3.3%
COc1ccc(C2=NN(C(=O)CSc3nccn3C)C(c3ccco3)C2)cc1 (stereo not given) | . | . | . | -2.9% | -28.7% | .
Cc1ccc(Nc2nc3nonc3[nH]c2=O)cc1 | ? | 27.9% | 17.4% | ? | ? | 15.1µM*
CCCOc1ccc(CSc2n[nH]c(C)n2)cc1 | 2.82µM* | 2.82µM* | . | ? | ? | 19µM*
Cc1cc(C)nc(NC(=O)c2ccc([N+](=O)[O-])o2)n1 | 3.4% | -0.2% | 1.8% | -2.5% | -9.2% | 5.8%
CCOc1ccc(C(=O)c2cn(CC(=O)Nc3ccc4c(c3)OCO4)c3ccc(OCC)cc3c2=O)cc1 | . | . | 6.6% | . | . | 1.1%
CC(=C\c1ccco1)/C=C1/SC(=S)N(CC(=O)O)C1=O | 16.0% | 1.5% | . | 4.5% | ? | 16.9µM*
NC(=O)C1CCN(C(=O)c2ccc(Cl)c(S(=O)(=O)N3CCCCCC3)c2)CC1 | . | . | . | 0.9% | ? | .
O=C(NCC(O)c1ccccc1)c1cccs1 (stereo not given) | ? | 2.51µM* | . | ? | ? | 16.9µM*
CCc1ccc(/C=C\C(=O)N2CCc3ccccc3C2)cc1 | 1.9% | 2.7% | -2.8% | ? | ? | 7.57µM*
CCOC(=O)c1c(C)[nH]c(C(=O)OCC(=O)c2ccccc2)c1C | 0.447µM* | 0.501µM* | . | 0.92µM* | ? | 0.849µM*
CN1C(=O)C(C)(C)c2cc(S(=O)(=O)N3CCCC3C(=O)NCc3ccc(F)cc3)ccc21 (stereo not given) | 2.2% | 0.2% | . | 0.3% | 1.6% | 6.2%
CCOC(=O)c1sc(=NC(=O)COc2ccccc2)n(C)c1C | 3.16µM* | ? | ? | ? | ? | ?
CCc1ccccc1NC(=O)CN(C)C(=O)CSc1nnc(Nc2cccc(C)c2)s1 | -1.3% | 1.0% | 9.3% | -0.6% | ? | 12µM*
COC(=O)[C@H](Cc1ccccc1)NC(=O)O[C@@H]1C(=O)c2ccc(OC)cc2O[C@H]1c1cccc(C(F)(F)F)c1 | . | . | -2.8% | . | . | .
CN(C)c1ccc(C(=O)OCc2ccccc2)cc1 | 8.4% | 12.3% | -0.6% | 23.1µM* | ? | 12µM*
SMILES | Rab9 prom act | NPC1 prom act | SMN2 splice up | ELG1 genotoxic | ELG1 DNA repair | FLuc counter
Cc1cc(C(=O)COc2cccnc2[N+](=O)[O-])c(C)n1-c1ccccc1F | 12.1% | 22.9% | . | 5.0% | ? | 6.01µM*
O=C(Nc1ccc2c(c1)oc1ccc(S(=O)(=O)N3CCCC3)cc12)C1CC1 | -6.2% | -4.1% | 3.0% | -6.8% | 16.4µM* | 3.2%
COc1cc(C(=O)Nc2cccc(OCc3cc(=O)n4cc(C)sc4n3)c2)cc(OC)c1OC | . | . | 5.3% | . | . | ?
c1ccc(-c2noc(-c3cccc4ccccc34)n2)cc1 | 14.5% | 26.0% | 11.2µM* | ? | ? | 6.01µM*
CCOC(=O)c1cc(-c2ccccc2)n(-c2cccc(C(=O)Nc3ccc(F)c(F)c3)c2)c1C | . | . | . | . | . | 0.6%
C=CCNc1nnc(-c2ccncc2)s1 | 15.9% | 0.3% | -5.3% | -1.3% | -6.1% | -1.2%
Cc1c(NC(=O)c2cc3c(s2)-c2ccccc2OC3)cccc1[N+](=O)[O-] | -9.0% | -0.1% | . | -10.1% | 23.1µM* | -5.5%
COc1cccc(NC(=O)COC(=O)c2c(F)cccc2Cl)c1 | ? | 16.9% | . | ? | 26.9% | ?
O=C(Nc1ccc(Cl)cc1)c1ccco1 | ? | 2.82µM* | . | ? | ? | 16.9µM*
CC(C)c1ccc2c(c1)C1(NN=C(c3ccccc3)S1)C(=O)N2 (stereo not given) | -0.8% | -6.0% | -70.9% | 19.1% | ? | 16.9µM*
COc1ccc(/C=C/C(=O)c2cc(Cl)cc(Cl)c2O)c(OC)c1 | -3.0% | -3.8% | . | -0.7% | -6.0% | ?
CSc1nc2sc(-c3ccccc3)cc2c(=O)n1N | 0.631µM* | 1.26µM* | 2.82µM* | ? | ? | ?
O=c1c2cc(-c3ccccc3)sc2nc2n1N=C(c1ccccc1)CS2 | 1.78µM* | 2µM* | . | 17.2% | ? | 1.9µM*
CCCCN(CC)C(=O)c1cc2cc3ccc(OC)cc3nc2o1 | ? | ? | -4.6% | 4.3% | ? | 15.1µM*
Cc1ccc(NC(=O)CCCc2nnc3n(C)c(=O)c4sccc4n23)cc1F | . | . | -2.8% | . | . | 1.9%
COC(=O)c1ccc(Cn2nnc3sc4c(c3c2=O)CCC(C)C4)cc1 (stereo not given) | . | . | 25.0% | . | . | 4.8%
COC(=O)c1cc(NC(=O)c2nn(C)c3c2CSc2ccccc2-3)cc(C(=O)OC)c1 | . | . | . | . | . | 3.6%
CCc1ccc2c(c1)C1(NN=C(c3ccc(C)cc3)S1)C(=O)N2 (stereo not given) | -1.6% | -2.1% | -45.1% | ? | ? | 26.9µM*
COc1ccc(/C=N/NC(=O)c2ccc(COc3ccccc3Cl)o2)cc1 | 16.8% | 17.7% | 14.1% | 12.7% | ? | 2.69µM*
